Screen size: about 290,000 compounds; about 27,000 (9.3%) were called active. What follows is part of a selection rich in actives, with near analogues and random picks from the rest. Unmarked numbers belong to inactive results. No stated cut-off is given here; in the data, active means inhibition mostly above about 28% (no sharp cut-off); inactive means mostly below about 43%.

The assay is described as follows: A qHTS for Small Molecule Inhibitors of Shiga Toxin. On inhibition: 0% is about no effect. The note with it: Vero cells, Shiga toxin protein synthesis inhibition reporter; at 38.7 µM, stronger effect = higher value. Background: Quantitative high-throughput screening tests each substance at several concentrations.
Usually inhibition stands for the relative decrease from the control value, in per cent. In the case of `CN(CC(=O)Nc1c(Cl)cccc1Cl)C(=O)c1ccncc1`, the inhibition was -30.3%. The figure for `COc1ccc(Oc2coc3cc(OC(=O)c4cncc(Br)c4)ccc3c2=O)cc1` is 31.4%; for `CC(C)c1ccc(NC(=O)Cn2ncc3ccccc32)cc1` it is 74.2% (active).

Take `CCS(=O)(=O)C1=NSC2=NC(=O)/C(=C\c3cc(C)n(-c4cccc(OC)c4)c3C)C(=N)N21`: the inhibition is 21.9%. The figure for `CCOC(=O)C1CCN(C(=O)COc2cccc3ccccc23)CC1` is 34.7% (active); for `Cc1ccc(S(=O)(=O)N2CCN(C(=O)N3CCOCC3)CC2)c(C)c1` it is -2.32%. The figure for `CC(C)C(C(=O)NCc1ccco1)N(CC1CCCO1)C(=O)CNS(=O)(=O)c1ccc(F)cc1` (centres undefined) is -0.539%.

For `CCOc1ccc(Br)cc1S(=O)(=O)Nc1ccc(C(=O)OC(C)C(=O)N(C)c2ccccc2)cc1` (centres undefined), the inhibition is -0.904%. The figure for `Cc1ccc(NC(=O)Nc2ccccc2)c(Br)c1` is 105% (active); for `O=S(=O)(NC1CCCC1)c1ccc(-n2cnnn2)cc1` it is -3.47%; for `COc1ccc(/C=N/OCC(=O)N(Cc2ccccc2)c2ccccc2C(=O)O)cc1` it is -13.4%.

Take `O=C(NCc1cn2ccsc2n1)Nc1ccc(Cl)cc1`: the inhibition was -6.11%. Regarding `CC(=O)Nc1ccn(Cc2c(F)cccc2Cl)n1`, the inhibition is 64.3% (active).

Turning to `COc1ccc(NC(=S)N2CCc3cc(OC)c(OC)cc3C2)cc1`, the inhibition is 11.3%. Consider `O=C(Nc1ccccc1Cl)NC1(C(=O)N2CCOCC2)CCCCC1`, for which the inhibition is 3.21%.

`Cc1nc2ccccc2c(=O)n1-c1ccc(Cl)cc1Cl`: the inhibition was -14.3%.

Consider `Cc1ccc(Nc2ncnc3c2cnn3C)c(C)c1`, for which the inhibition is 2.4%. The figure for `O=S(=O)(Nc1ccc2nc(-c3ccco3)[nH]c2c1)c1ccccc1` is 70.6% (active); for `COC(=O)CCc1ccccc1S(=O)(=O)N(CCC(=O)OC)Cc1ccccc1` it is -5.55%.

Take `COc1ccc2nc(Nc3nc(-c4ccncc4)cs3)sc2c1`: the inhibition is 53%. Turning to `CCOC(=O)[C@@H]1[C@H]2COc3ccc(Br)cc3[C@H]2N2C(=O)N(c3ccc(Cl)cc3)C(=O)[C@@]12C`, the inhibition was -8.05%. On to `O=C(Nc1nnc(Cc2ccccc2)s1)c1cnccn1`, for which the inhibition is -3.24%.

As to `O=C(NCc1cccnc1)C12CC3CC(CC(C3)C1)C2`, the inhibition was 11.5%. The figure for `COc1ccc(/C=C2\SC(=O)N(CCC(=O)NCCCn3ccnc3)C2=O)cc1` is 65.3% (active). The result for `COc1ccc(C(=O)Nc2c(N)nc(SCC(=O)Nc3ccc(C(C)=O)cc3)[nH]c2=O)cc1` reads -1.66%; that for `CC1=C/C(=N\OS(=O)(=O)c2ccccc2)C=CC1=O`, 67.3% (active); that for `c1ccc(-c2noc(-c3cccs3)n2)nc1`, 15%. Turning to `COC(=O)c1cc(NC2c3ccccc3C(=O)N2c2ccc(Cl)cn2)cc(C(=O)OC)c1` (centres undefined), the inhibition is 27.1%. Regarding `COc1ccccc1N1CCN(S(=O)(=O)c2ccc3c(c2)NC(=O)CS3)CC1`, the inhibition is 16.6%. The figure for `CC(=O)N1CCN(C(=O)C2(NC(=O)Nc3ccc(C)cc3)CCCCC2)CC1` is 23.1%; for `CCCCCNC(=O)C1c2ccccc2Oc2ccccc21` it is -12.3%. The figure for `Cc1sc2ncn(CC(=O)NCCCC(=O)NCc3ccc(F)cc3)c(=O)c2c1C` is -6.98%; for `CCOC(=O)C1C/C(=C\C(C)=O)c2cccc(C(F)(F)F)c2O1` (centres undefined) it is “inactive”.

For `COC(=O)c1ccc(C(NC(=O)OCc2ccccc2)/C(C)=C/[C@@H](C)C(=O)NCc2ccc(OC)c(OC)c2)cc1` (some centres undefined), the inhibition was -13.4%. As for `CCOC(=O)C1=C(C)Nc2nc3ccccc3n2C1c1cccs1` (centres undefined), the inhibition is -8.56%. Turning to `COc1ccc(CN(C)C(=O)Cc2c[nH]c3ccccc23)c(OC)c1OC`, the inhibition was -4.06%. For `COC(=O)CC1=NN(c2ccccc2)C(=O)C1`, the inhibition was 17.6%. The figure for `CC(C)C[C@@H](COc1ccccc1)N1CCN(CC(C)C)CCC1=O` is 6.99%. The figure for `Cc1cccc(NS(=O)(=O)c2ccc(C(=O)NCC(C)(C)N3CCOCC3)cc2)c1C` is -13%; for `CC(=O)N1c2ccc(S(=O)(=O)N3CCC(C(=O)NC4CCCC(C)C4C)CC3)cc2CC1C` (centres undefined) it is -3.25%; for `COC(=O)C1CCCCN1C(=O)c1ccc(OC2CCN(C(C)=O)CC2)c(OC)c1` (centres undefined) it is 20.4%. The figure for `COc1cccc(Oc2ccc(N)cc2)c1` is 33.2% (active); for `Cc1ccccc1NC(=O)N1CCCC1C(=O)NCc1ccccc1` (centres undefined) it is -8.06%. Regarding `Cc1cccn2cc(-c3cccc(S(=O)(=O)N4CCCCC4)c3)nc12`, the inhibition was 15.3%. The result for `O=C(Nc1ccccc1N1CCN(C(=O)c2ccccc2)CC1)c1ccco1` reads 9.04%. As for `CCCCn1c(-c2cccc(C)c2)nc2cc3[nH]c(=O)c(C(C)C)nc3cc21`, the inhibition was 9.49%. Consider `Cc1ccc(C(=O)NC2CC(C)(C)NC(C)(C)C2)c(C)c1`, for which the inhibition is -6.82%. The figure for `CCC1C(=O)c2ccccc2N(C)C1=O` (centres undefined) is -0.747%; for `CN(C)S(=O)(=O)c1ccc(N/C=C(\[N+](=O)[O-])S(=O)(=O)c2ccccc2)cc1` it is -2.26%; for `Cc1[nH]c2ccccc2c1SCC(=O)Nc1nccs1` it is 63.6% (active). The result for `COC(=O)c1cc(NC(=O)C2C3C=CC(C3)C2C(=O)O)cc(C(=O)OC)c1` (centres undefined) reads -19%. The result for `CC1CN(C(=O)CCC(=O)NCc2cccnc2)c2ccccc2O1` (centres undefined) reads -5.3%.

For the compound `CC(=O)Nc1ccc(S(=O)(=O)Nc2nccc(/C=C/c3ccccc3F)n2)cc1`, the inhibition was 21.8%. Consider `O=C(N/N=C/c1ccoc1)c1ccc(Cl)cc1Cl`, for which the inhibition was 68.7% (active). The result for `COc1cccc(C(=O)NCCSc2ccc(Br)cc2)c1` reads 0.537%. `Cc1cccc(N2C(=O)CC(SC(N)=Nc3ccccc3)C2=O)c1` (centres undefined): the inhibition was -8.18%.

Consider `COc1ccc(C(=O)NC(C)CCc2ccccc2)c(OC)c1` (centres undefined), for which the inhibition is 22.2%. For the compound `Cc1cc(NC(=O)c2ccco2)c(=O)n(Cc2c(F)cccc2Cl)c1`, the inhibition was 1.74%. Turning to `CC(=O)Oc1ccc2c(c1)C(=O)c1ccccc1C2=O`, the inhibition was 49.5%. The result for `CS/C(=C\C(=O)c1ccco1)Nc1ccccc1Cl` reads 53.1% (active). The result for `COc1ccc(-n2cc(-c3ccccc3)c3c(=S)nc[nH]c32)cc1` reads -14.3%; that for `N=c1oc2ccccc2cc1C(=O)N/N=C/c1ccccc1`, 76.3% (active); that for `Cc1ccc(Cl)cc1NC(=O)C1CCCN(c2cnccn2)C1` (centres undefined), -10.6%. In the case of `COc1ccc(CCNC(=O)CSc2nnc(CNC(=O)c3cccs3)o2)cc1OC`, the inhibition is -18.8%. Regarding `CN(C)/C(=N\OC(=O)c1ccccc1)c1nonc1N`, the inhibition was -8.6%. The result for `Cc1ccc(NS(=O)(=O)c2ccc3c(c2)oc(=O)n3C)c(C)c1` reads 0.571%; that for `S=C(NCc1cccnc1)Nc1ccc(Cl)cc1Cl`, 23.4%; that for `COc1cc(/C=C/C(=O)O)cc(S(=O)(=O)Nc2ccccc2C(=O)NCCc2ccccc2)c1OC`, 55.3%. Consider `O=S(=O)(c1cc(Cl)ccc1Cl)N1CCN(Cc2ccco2)CC1`, for which the inhibition was -10.2%. The result for `CCCOc1ccc(CNC(=O)C2CCN(c3nn4c(=O)cc(C)nc4s3)CC2)cc1` reads -3.64%; that for `S=C(c1ccccc1)N1CCCC1`, -8.23%. On to `CCN(Cc1ccccc1)C(=O)CCS(=O)(=O)c1ccc2c(c1)oc(=O)n2C`, for which the inhibition was 0.994%.

`Cc1ccc(C(=O)Cn2cccn2)cc1`: the inhibition is 5.48%. The result for `O=C(Nc1nncs1)c1ccccc1NS(=O)(=O)c1cccs1` reads -4.57%.

On to `CCCCCOC(=O)NCCOC(=O)Nc1ccc(C(=O)OCC)cc1`, for which the inhibition is -13.5%.

As to `C/C(N)=C(/C#N)C(=O)COC(=O)c1cc(-c2cccc(Br)c2)nc2ccccc12`, the inhibition was 5.3%. For `CC(=O)Nc1ccc(NC(=O)CCCNC(=O)c2ccc(Cl)cc2)cc1`, the inhibition is 3.88%. In the case of `O=C(O)c1ccc(S(=O)(=O)N2CCOCC2)o1`, the inhibition is -9.6%. With `Cc1cc2nc(-c3ccc(NC(=O)c4cccnc4)cc3)oc2cc1C`, the inhibition was 101% (active).

Consider `CCOc1ccc(-n2c(SCC(N)=O)nnc2-c2ccco2)cc1`, for which the inhibition was 1.48%. With `O=C(COc1ccc(Cl)cc1)Nc1ccc2c(c1)OCO2`, the inhibition was 71.8% (active). For the compound `CN(Cc1ccccc1)C(=O)C1CCCN(c2ncnc3c2nc2n3CCCCC2)C1` (centres undefined), the inhibition is 21.9%. The result for `COC(=O)c1c(NC(=O)c2ccccc2F)sc2c1C(C(=O)OC)CC2` (centres undefined) reads -16.3%. The figure for `CCS(=O)(=O)Nc1ccc(C(=O)NCCSc2ccccc2)cc1` is 79.2% (active); for `CC(C(=O)NCCc1ccc(S(N)(=O)=O)cc1)N1C(=O)CC(C)(C)Sc2ccccc21` (centres undefined) it is -10.5%. The figure for `Cc1nc(-c2ccc(Cl)cc2)sc1C(=O)NN` is -18.4%.

As to `Cc1csc(=Nc2ccccc2)n1CCO`, the inhibition is -5.67%. The result for `Cc1cc(O)c(C(=O)/C=C/c2c(F)c(F)c(F)c(F)c2F)c(=O)o1` reads 68.6% (active); that for `CS(=O)(=O)Nc1cccc(C2=NN(S(=O)(=O)c3ccccc3)C(c3cccs3)C2)c1` (centres undefined), -11%. The figure for `Cc1cc(C)nc(Nc2cc([N+](=O)[O-])ccc2C)n1` is -5.77%. The figure for `O=C(Nc1ccc([N+](=O)[O-])cc1)C1CC12CCC2` (centres undefined) is 76.1% (active); for `COc1ccc(CN2CCC(n3nccc3NC(=O)CCCc3ccccc3)CC2)cc1C` it is -2.11%; for `COc1ccccc1OCCNC(=O)CCNC(=O)c1ccccc1Cl` it is 5.05%.

For `O=C(Nc1nnc(C2CC2)s1)c1ccccn1`, the inhibition is 109% (active).

The record behind these values is PubChem BioAssay AID2315 (National Center for Advancing Translational Sciences (NCATS), 2010).
